# About 1,500 (3.8%) of roughly 39,000 compounds were called active. The list comes from a sample in which actives are over-represented; it also holds similar structures and randomly drawn compounds.
# System: HSkMC (human skeletal muscle cells)
# Experiment: cytotoxicity call (relative viability < 0.9)
# Details: 10 µM
row,SMILES,cytotoxicity call
1,C[C@H]1O[C@@H]2[C@H](O[C@@H]1C)N(S(C)(=O)=O)CCN2S(C)(=O)=O,inactive
2,C[C@H]1CN([C@@H](C)CO)C(=O)c2cccc(NS(=O)(=O)c3cccs3)c2O[C@H]1CN(C)S(=O)(=O)c1cccs1,inactive
3,CCOC(=O)c1cc2c(c(-c3cccc(-c4cccc(F)c4)c3)n1)[C@H](CCO)N(S(=O)C(C)(C)C)C2 (stereo not given in full),inactive
4,C[C@@H]1CN([C@@H](C)CO)C(=O)c2cc(NC(=O)C3CC3)ccc2O[C@H]1CN(C)S(=O)(=O)c1ccccc1,inactive
5,C[C@H]1CN([C@@H](C)CO)C(=O)c2cccc(NS(=O)(=O)c3cn(C)cn3)c2O[C@H]1CN(C)S(=O)(=O)c1ccc(F)cc1,inactive
6,COc1ccc(NC(=O)Nc2ccc3c(c2)CC(=O)N([C@@H](C)CO)C[C@@H](C)[C@H](CN(C)Cc2ccc(Oc4ccccc4)cc2)O3)cc1,active
7,O=C(C[C@@H]1CC=CCC[C@@H](Cc2ccc(F)cc2)C(=O)OC[C@@H](Cc2c[nH]c3ccccc23)NC1=O)N[C@H](CO)Cc1ccccc1,active
8,CC(C)NC(=O)N(C)C[C@H]1Oc2cc(-c3ccccc3F)ccc2S(=O)(=O)N([C@@H](C)CO)C[C@H]1C,inactive
9,COc1cccc(S(=O)(=O)N(C)C[C@@H]2Oc3c(NC(=O)Nc4cccc5ccccc45)cccc3C(=O)N([C@@H](C)CO)C[C@H]2C)c1,inactive
10,C[C@@H]1CN([C@H](C)CO)C(=O)Cc2cc(NC(=O)Nc3ccccc3)ccc2O[C@H]1CN(C)Cc1ccc(Oc2ccccc2)cc1,inactive
11,CCC(=C/[C@H](C)C/C=C/C(C)=C/[C@@H](C)C(=O)[C@@H](C)[C@H](O)[C@@H](C)C/C(C)=C/C(=O)O)/C=C/[C@@H]1OC(=O)C=C[C@@H]1C,active
12,O=C(C[C@@H]1CC[C@H]2[C@@H](COC[C@@H](O)CN2S(=O)(=O)c2ccc(Oc3ccccc3)cc2)O1)NCCN1CCCCC1,inactive
13,C[C@@H]1O[C@H](O)[C@@H](F)[C@H](O)[C@@H]1O,inactive
14,O=C(CCCCCCC(=O)Nc1ccc([C@H]2C[C@H](c3ccccc3)O[C@H](c3ccccc3)O2)cc1)NO,inactive
15,C[C@H]1CN([C@@H](C)CO)C(=O)Cc2cc(NC(=O)Nc3cccc4ccccc34)ccc2O[C@H]1CN(C)C(=O)Nc1cccc2ccccc12,inactive
16,C[C@@H]1CN([C@@H](C)CO)C(=O)c2cc(NC(=O)Nc3ccc(C(F)(F)F)cc3)ccc2O[C@@H]1CN(C)CC1CCCCC1,active
17,C[C@@H]1CN([C@H](C)CO)C(=O)c2cc(C#CC3(O)CCCC3)cnc2O[C@@H]1CN(C)C(=O)C1CCCCC1,inactive
18,C[C@H]1CCCCO[C@@H](CN(C)C(=O)Nc2ccccc2)[C@@H](C)CN([C@@H](C)CO)C(=O)c2cc(NC(=O)NC3CCCCC3)ccc2O1,inactive
19,C[C@@H]1CN([C@H](C)CO)C(=O)c2cc(NC(=O)Nc3ccccc3)ccc2O[C@@H](C)CCCCO[C@H]1CN(C)Cc1ccc(Cl)c(Cl)c1,active
20,C#CCN(O[C@@H](/C=C/[C@@H](O)Cc1ccccc1)C1CC1)[C@@H](Cc1ccc(-n2cc(CCC(=O)NO)nn2)cc1)C(=O)OC,inactive
21,CCS(=O)(=O)N1C[C@]2(C1)CN([C@@H](CO)c1c2c2ccc(cc2n1C)OC)C(=O)Nc1cccc(c1)F,inactive
22,COCC(=O)N1CC[C@]2(CC1)CN([C@@H](CO)c1[nH]c3cc(ccc3c12)OC)S(=O)(=O)C,inactive

row,SMILES,cytotoxicity call
1,C[C@@H]1CC=CC[C@@H](c2cccc(Cl)c2)NC(=O)[C@@H](Cc2ccccc2)N(C)C(=O)c2ccccc2O1,inactive
2,Cl.N=c1ccn2c(n1)OC1C(O)C(CO)OC12 (stereo not given),inactive
3,C[C@@H]1CN([C@H](C)CO)C(=O)Cc2cc(NS(=O)(=O)c3ccccc3)ccc2O[C@H]1CN(C)Cc1ccc(-c2ccccc2)cc1,active
4,C[C@H]1CN([C@@H](C)CO)C(=O)c2cccc(NC(=O)NC3CCCCC3)c2O[C@@H]1CN(C)Cc1ccc(-c2ccccc2)cc1,inactive
5,C[C@H](CO)N1C[C@H](C)[C@@H](CN(C)C(=O)c2cnccn2)Oc2ncc(C#CCC3CCCC3)cc2C1=O,inactive
6,Cc1ccc(-c2c[nH]c(=S)[nH]2)cc1,inactive
7,Cc1ccc(S(=O)(=O)N[C@@H]2CC[C@H](CC(=O)NCc3ccc(Cl)c(Cl)c3)O[C@H]2CO)cc1,inactive
8,C[C@H](CO)N1C[C@H](C)[C@H](CN(C)Cc2ccc(Oc3ccccc3)cc2)Oc2c(NC(=O)c3ccc(-c4nccs4)cc3)cccc2C1=O,active
9,C[C@H](CO)N1C[C@H](C)[C@H](CN(C)CC2CCCCC2)Oc2ccc(NC(=O)Nc3ccc(C(F)(F)F)cc3)cc2CC1=O,active
10,COc1ccc(NC(=O)Nc2ccc3c(c2)CC(=O)N([C@H](C)CO)C[C@@H](C)[C@H](CN(C)Cc2ccc(C(F)(F)F)cc2)O3)cc1,inactive
11,CC(C)NC(=O)Nc1ccc2c(c1)CC(=O)N([C@H](C)CO)C[C@@H](C)[C@H](CN(C)C(=O)Nc1ccc3c(c1)OCO3)O2,inactive
12,CC(=O)[C@]1(N)Cc2c(O)c3c(c(O)c2[C@@H](O[C@H]2C[C@H](O)[C@H](O)CO2)C1)C(=O)c1ccccc1C3=O,active
13,CC(C)C(=O)NCc1nnnn1-c1ccccc1,inactive
14,C[C@H](CO)N1C[C@H](C)[C@@H](CN(C)Cc2ccc(Cl)c(Cl)c2)Oc2ccc(NS(=O)(=O)c3ccccc3)cc2C1=O,inactive
15,COCC(=O)N(C)C[C@@H]1Oc2cc(C#Cc3ccccc3)ccc2S(=O)(=O)N([C@H](C)CO)C[C@H]1C,inactive
16,C[C@@H]1CCCCO[C@H](CN(C)C(=O)Nc2ccc(C(F)(F)F)cc2)[C@H](C)CN([C@H](C)CO)C(=O)c2cc(NS(=O)(=O)c3ccc(Cl)cc3)ccc2O1,inactive
17,C=c1cc(C)ccc1=C1NN=C(NC(=O)CC)O1,inactive
18,Cc1ccc(S(=O)(=O)Nc2ccc3c(c2)C(=O)N([C@H](C)CO)C[C@@H](C)[C@H](CN(C)Cc2ccc(Cl)c(Cl)c2)O3)cc1,active
19,CN1CCN(C(=O)C[C@@H]2CC[C@@H]3[C@H](COc4ccc(NC(=O)C5CCCCC5)cc4C(=O)N3C)O2)CC1,inactive
20,C[C@H]1CN([C@@H](C)CO)C(=O)Cc2cc(NC(=O)Nc3ccc(C(F)(F)F)cc3)ccc2O[C@H]1CN(C)S(C)(=O)=O,inactive
21,COc1ccc(S(=O)(=O)N(C)C[C@@H]2OCCCC[C@H](C)Oc3ccc(NC(=O)Nc4ccc(C(F)(F)F)cc4)cc3C(=O)N([C@@H](C)CO)C[C@H]2C)cc1,inactive
22,Cc1ccc(S(=O)(=O)N(C)C[C@@H]2Oc3c(NC(=O)Nc4ccc(C(F)(F)F)cc4)cccc3C(=O)N([C@H](C)CO)C[C@H]2C)cc1,inactive

row,SMILES,cytotoxicity call
1,COc1ccc2c3c([nH]c2c1)[C@H](CO)N(C[C@]13CCN(CC1)Cc1ccc(cc1)F)C(=O)Nc1ccc(cc1)F,inactive
2,C[C@H](CO)N1C[C@H](C)[C@@H](CN(C)C(=O)C2CCOCC2)Oc2ncc(-c3cccc(C#N)c3)cc2C1=O,inactive
3,C[C@H]1CN([C@@H](C)CO)C(=O)c2cc(NC(=O)Nc3ccc(C(F)(F)F)cc3)ccc2O[C@@H]1CN(C)C(=O)NC1CCCCC1,inactive
4,C[C@H](CO)N1C[C@H](C)[C@@H](CN(C)C(=O)CCN2CCCCC2)Oc2ncc(C#Cc3ccccn3)cc2C1=O,inactive
5,C[C@@H]1CN([C@@H](C)CO)C(=O)c2cc(NC(=O)c3ccncc3)ccc2O[C@H]1CN(C)Cc1ccc(-c2ccccc2)cc1,inactive
6,CC(C)NC(=O)N(C)C[C@@H]1OCCCC[C@@H](C)Oc2ccc(NC(=O)CCCCCC(=O)Nc3ccccc3N)cc2C(=O)N([C@H](C)CO)C[C@H]1C,inactive
7,C[C@H](CO)N1C[C@H](C)[C@@H](CN(C)Cc2ccc(C(F)(F)F)cc2)Oc2ccc(NC(=O)C3CCCCC3)cc2CC1=O,inactive
8,O=C(Nc1ccc(Cl)cc1)Nc1ccc(Cl)c(Cl)c1,active
9,COc1cc(C(=O)O)ccc1NC(=O)[C@@H]1N[C@@H](CC(C)(C)C)[C@](C#N)(c2ccc(Cl)cc2F)[C@H]1c1cccc(Cl)c1F,active
10,COc1ccc(S(=O)(=O)N2C[C@@H](O)COC[C@H]3O[C@@H](CC(=O)NCCCN(C)C)CC[C@@H]32)cc1,inactive
11,COc1cccc(OCc2ccc(Cn3nc(NC(=O)NCc4ccc(F)cc4)c4ccccc43)cc2)c1,inactive
12,C=CCC[C@@H](Cc1ccc(F)cc1)C(=O)OC[C@H](Cc1c[nH]c2ccccc12)NC(=O)[C@@H](CC=C)CC(=O)N[C@H](CO)Cc1ccccc1,inactive
13,C[C@@H]1CCCCO[C@@H](CN(C)Cc2ccc(C(F)(F)F)cc2)[C@H](C)CN([C@@H](C)CO)C(=O)c2cc(NS(=O)(=O)c3ccc(Cl)cc3)ccc2O1,active
14,COc1ccc2c3c([nH]c2c1)[C@@H](CO)N(C[C@]13CCN(CC1)C(=O)Nc1ccc(cc1)F)C(=O)c1ccc(cc1)F,inactive
15,Cn1c(C(=O)N[C@H](CO)Cc2c[nH]c3ccccc23)cc(=O)n(C)c1=O,inactive
16,C[C@H](CO)N1C[C@H](C)[C@@H](CN(C)C(=O)C2CCCCC2)Oc2cc(C#C[C@@H](C)O)ccc2S1(=O)=O,inactive
17,C=CC(=O)NS(=O)(=O)c1ccccc1,inactive
18,C[C@@H]1CN([C@@H](C)CO)C(=O)c2cccc(NS(=O)(=O)c3ccc(F)cc3)c2O[C@H]1CN(C)S(=O)(=O)c1cccs1,inactive
19,CCC(=O)Nc1ccc(Cl)cc1,inactive
20,C[C@@H]1CCCCO[C@@H](CN(C)C(=O)C2CCCCC2)[C@H](C)CN([C@@H](C)CO)C(=O)c2cc(NS(=O)(=O)c3ccc(Cl)cc3)ccc2O1,inactive
21,CSc1nc(=O)c(C)n[nH]1,inactive

# — the antibiotic and cytotoxicity screens of Wong et al. (2023)
